In the library only some 2.2% were active in any assay of this set; here they are far more common.
Myeloid diff 2: compounds promoting myeloid differentiation | ER-HoxA9 myeloid progenitors, lysozyme-GFP differentiation, flow cytometry | calls only at 10 µM | actives 1% (n = 360,000) | AID 624256;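 active = normalized GFP-positive differentiation at or above the plate's own cutoff, the solvent-only control mean plus 3 SD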;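 also: cells exposed to compound for four days before flow analysis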
iPSC survival up: increases survival of single human iPS cells; hiPSC single-cell survival, ATPlite luminescence; 100% = ROCK inhibitor wells, 0% = DMSO; actives 0.044% (n = 360,000); survival enhancement, % at 20 µM; in the data active = survival enhancement above about 18%;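 also: cells exposed to compounds for 16 hours before the ATP read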
ABCB6 inh 2: blocks the human ABCB6 transporter; actives 0.19% (n = 360,000); K562-ABCB6 porphyrin accumulation, flow cytometry, 1 h; hits give low values; fluorescence ratio to DMSO, % at 10 µM; Q9NP58; AID 602162;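 active = fluorescence ratio to DMSO below 75%, the collection mean minus 3 SD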;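 also: signal is porphyrin accumulated inside mitochondria; lower ratio means ABCB6 inhibition with less porphyrin fluorescence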
Target sequence (Q9NP58 whole entry, looked up): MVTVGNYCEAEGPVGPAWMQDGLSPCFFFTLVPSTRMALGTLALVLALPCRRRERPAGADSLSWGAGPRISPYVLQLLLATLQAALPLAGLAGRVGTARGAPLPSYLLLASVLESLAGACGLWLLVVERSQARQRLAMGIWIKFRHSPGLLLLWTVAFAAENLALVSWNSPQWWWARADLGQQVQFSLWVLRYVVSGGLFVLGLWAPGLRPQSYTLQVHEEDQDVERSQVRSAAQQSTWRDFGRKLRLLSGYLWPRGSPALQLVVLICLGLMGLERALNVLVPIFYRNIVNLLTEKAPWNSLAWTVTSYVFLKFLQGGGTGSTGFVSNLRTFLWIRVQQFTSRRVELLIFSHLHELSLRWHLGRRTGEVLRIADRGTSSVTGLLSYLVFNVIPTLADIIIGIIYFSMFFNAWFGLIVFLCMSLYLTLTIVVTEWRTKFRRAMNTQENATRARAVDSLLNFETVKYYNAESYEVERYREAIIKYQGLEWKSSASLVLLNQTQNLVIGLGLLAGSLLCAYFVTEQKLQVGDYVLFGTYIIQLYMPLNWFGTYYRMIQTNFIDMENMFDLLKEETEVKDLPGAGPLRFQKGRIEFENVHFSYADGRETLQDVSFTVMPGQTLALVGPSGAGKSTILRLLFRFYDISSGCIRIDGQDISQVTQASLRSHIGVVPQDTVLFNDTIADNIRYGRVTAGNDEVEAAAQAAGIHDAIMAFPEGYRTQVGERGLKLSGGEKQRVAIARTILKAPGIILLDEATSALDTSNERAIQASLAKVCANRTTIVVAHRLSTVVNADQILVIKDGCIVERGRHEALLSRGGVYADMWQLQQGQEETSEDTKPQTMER
beta cell repl: inducers of beta-cell replication in MIN6 cells. MIN6 cells proliferation, ATPlite luminescence, 48 h; cells starved in 0.2% serum; 100% = growth in 10% serum. proliferation, % at 10 µM. actives 0.29% (n = 330,000);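 active = compounds whose signal lies at least 3.5 SD above the mean of all wells on their plate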
Cardio protect: modulators protecting cardiomyocytes from myocardial damage; H9c2 cardiomyocytes, H2O2 injury protection, ATPLite, 2 h; protection from H2O2 cell death, % at 20 µM; actives 0.63% (n = 360,000);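 active = compounds giving at least 50% protection of heart cells from peroxide-induced death in the single-dose screen, raw or plate-pattern-corrected value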
Myeloid diff: myeloid differentiation induction. calls only. actives 2% (n = 2,300). shares compounds with Myeloid diff 2. ER-HoxA9 myeloid progenitors, GFP/Mac1 double-positive flow. AID 651706;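 active = share of green or green-and-red cells above 9 and 9% in run 1 or 4 and 3% in run 2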
GFP autofluor: flagged as fluorescent in myeloid differentiation counter-screen. shares compounds with Myeloid diff 2. actives 7.4% (n = 2,300). ER-HoxA9 myeloid progenitors, no estrogen, GFP autofluorescence flow cytometry; vehicle wells 0%, positive control 100%. fluorescence response, % (concentration not given with the values);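 active = over 5% cells positive for green fluorescent reporter, or over 2% positive for both it and APC stain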
A number is an active result; . = inactive; / = not tested or not shown; + = active, no number.

SMILES | Myeloid diff 2 | iPSC survival up | ABCB6 inh 2 | beta cell repl | Cardio protect | Myeloid diff | GFP autofluor
CC(C)(C)C(=O)/C=C1\SCC(=O)N1CC(=O)N1CCN(c2ccccc2)CC1 | . | . | . | . | . | . | .
COc1ccccc1C(=O)NCCN=C1NS(=O)(=O)c2ccccc21 | . | . | . | . | . | / | /
CN1/C(=C\C(=O)C[n+]2cccc(Br)c2)C(C)(C)c2ccccc21 | + | . | . | . | . | . | .
CC1Cc2nc(SCC(=O)N3CCCc4ccccc43)n(C)c(=O)c2S1 (configuration not stated) | . | . | . | . | . | . | .
CC(=O)Nc1ccc(S(=O)(=O)N2CCN(CC(O)COc3ccc4ccccc4c3)CC2)cc1 (configuration not stated) | . | . | . | . | . | . | .
COc1cc(CC(=O)OCC(=O)c2c[nH]c3ccccc23)cc(OC)c1OC | . | . | . | . | . | . | 9.7
CCOC(=O)c1[nH]c2ccc(Br)cc2c1NC(=O)CCN1CCCC(C)(C)C1 | + | . | . | . | . | . | .
O=[N+]([O-])c1ccccc1-c1ccc(C(=S)N2CCN(c3ccccc3)CC2)o1 | + | . | . | . | . | . | .
Clc1cc(Cl)cc(Nc2ccccc2CN(C/C=C/c2ccc3c(c2)OCO3)Cc2ccccc2)c1 | . | . | . | / | . | . | .
Cc1cc(C(=O)COC(=O)C23CC4CC(CC(O)(C4)C2)C3)c(C)n1-c1c(C)n(C)n(-c2ccccc2)c1=O | . | . | . | . | . | / | /
Cc1cccc(OC(C)C(=O)Nc2nc(-c3cccnc3)cs2)c1 (configuration not stated) | . | . | . | / | . | / | /
Cc1ccc2oc(=O)c3cnn(CC(=O)N4CCCc5ccccc54)c3c2c1 | . | . | . | . | . | . | .
CC1CCCCN1c1cc(C#N)c(C#N)cc1[N+](=O)[O-] (configuration not stated) | . | . | . | . | . | / | /
CCOc1ccc(C(=O)NCC(=O)N2CCN(C/C=C/c3ccccc3)CC2)cc1OCC | . | . | . | . | . | / | /
Cc1ccccc1-n1nc(C)c2cc(C(=O)NCc3cccnc3)sc21 | . | . | . | . | . | / | /
Cc1c(C)c2c(OCC(=O)N[C@@H](Cc3ccccc3)C(=O)O)cc3c(c2oc1=O)CCC(C)(C)O3 | . | . | . | . | . | . | .
Cc1cccc(N2CCN(C(=O)C3CCN(S(=O)(=O)N4CCOCC4)CC3)CC2C)c1 (configuration not stated) | + | . | . | . | . | . | .
CC(C)(C)NNC(=S)Nc1ccc(S(=O)(=O)N2CCOCC2)cc1 | . | . | . | . | . | . | .
CCOc1ccc(CNC(=O)CCCN2C(=O)C(c3ccccc3)Oc3cccnc32)cc1 (configuration not stated) | . | . | . | . | . | / | /
CCOc1cccc(NC(=O)c2ccc(S(=O)(=O)N(C)C)cc2)c1 | . | . | . | . | . | / | /
CC(C)CC1OC(C)Cc2[nH][nH]c(=O)c21 (configuration not stated) | . | . | . | / | / | / | /
COc1ccccc1OCc1ccc(C(=O)NN)cc1 | . | . | . | . | . | . | .
COc1cccc(NC(=O)CSc2nnc(-c3ccco3)c(-c3ccco3)n2)c1 | + | . | . | . | . | . | .
CC1(C)CC(=O)C(C=Nc2ccc(C(=O)c3ccccc3)cc2N=CC2=C(O)CC(C)(C)CC2=O)=C(O)C1 | + | . | . | . | . | . | .
C[C@H](CO)N1C[C@H](C)[C@@H](CN(C)C(=O)Oc2ccccc2)OCc2cn(nn2)CCCC1=O | . | . | . | / | . | . | .
SMILES | Myeloid diff 2 | iPSC survival up | ABCB6 inh 2 | beta cell repl | Cardio protect | Myeloid diff | GFP autofluor
COc1ccc(-n2c(C)nnc2SCC(=O)N2C(C)CCCC2C)cc1 (configuration not stated) | + | . | . | . | . | . | .
COCCNC(=O)C1(C)CCCN(C(=O)c2ccc(OC)cc2OC)C1 (configuration not stated) | . | . | . | / | . | / | /
CC(C)Cn1c(N)c(C(=O)CSc2nc3ccccc3n2C)c(=O)n(C)c1=O | . | . | . | . | . | / | /
COC(=O)COc1ccc(S(=O)(=O)N2CCN(c3ccc(F)cc3)CC2)cc1 | . | . | . | . | . | / | /
O=C(CSc1nnc2scc(-c3ccccc3)n12)N1CCCc2ccccc21 | . | . | . | . | . | . | .
C#CC[N+]1(CC#Cc2ccccc2)CCOCC1 | . | . | . | . | . | . | .
O=C(CSc1nc2ccccc2n1CC(=O)N1CCCC1)NCc1ccc2c(c1)OCO2 | . | . | . | . | . | . | .
CN(Cc1ccccc1)C(=O)c1ccc(NC(=O)Cc2cccc(NC(=O)C3CCCN(C(=O)C4CCCCC4)C3)c2)cc1 (configuration not stated) | . | . | . | . | . | . | .
CC(C)CC(OC(=O)c1ccco1)C(=O)NCC1CCCO1 (configuration not stated) | . | . | . | . | . | / | /
COc1cc(S(=O)(=O)N2CCOCC2)c(OC)c(S(=O)(=O)N2CCOCC2)c1 | . | . | . | . | . | / | /
COc1cc(/C=C2\CC/C(=C\c3cc(OC)c(OC)c(OC)c3)C2=O)cc(OC)c1OC | + | . | . | . | . | . | .
CCOC(=O)c1c(NC(=S)Nc2ccc(Cl)cc2)sc2c1CCN(C)C2 | + | . | . | / | . | . | 47
CCCCN(CCCNC(=O)CN1C(=O)COc2ccccc21)c1ccccc1 | . | . | . | . | . | / | /
COc1ccc(C(=O)Nc2nccs2)cc1OC | + | . | . | . | . | . | .
Cn1c(=O)c2cc(NC(=O)NCc3ccc(F)cc3)ccc2n1C/C=C/c1ccccc1 | + | . | . | / | . | + | .
O=C(NCC(=O)N(Cc1ccccc1)C(C(=O)NCC1CCCO1)c1ccccc1)c1ccco1 (configuration not stated) | . | . | . | . | . | / | /
O=C(c1ccc(OC2CCN(Cc3cccc(OCCO)c3)CC2)cc1)N1CCCC1 | . | . | . | . | . | / | /
CC1CC2(CCCCC2)Nc2c1ccc1ccccc21 (configuration not stated) | + | . | . | . | . | . | 12
Cn1c(=O)c2cc(NC(=S)NC3CC3)ccc2n1C/C=C/c1ccccc1 | + | . | . | / | . | . | .
CCN1C(=O)CS/C1=N\S(=O)(=O)c1ccc(Cl)cc1 | . | . | . | . | . | / | /
COC(=O)/C=C1\N/C(=N\c2nc(C)cc(C)n2)N(c2ccccc2)C1=O | . | . | . | . | . | / | /
N#Cc1cc2c(nc1SCC(=O)N1CCCCC1)CCCC2 | . | . | . | . | . | / | /
O=C(c1cccs1)N1C[C@@H](n2cc(-c3ccc(F)cc3)nn2)[C@H](O)C[C@@H]1c1ccc(Cl)cc1 | . | . | . | / | . | . | .
CCc1ccc(-c2nc(SCC(=O)N3CCOCC3)n[nH]2)cc1 | + | . | . | . | . | . | 14
